Assay results: PubChem BioAssay (EPA / NIEHS)
Active and inactive are the calls of the source. The calls were made as follows: active = hit-call score of the fitted dose curve at least 0.9, where 1 is the maximum; inactive = score below 0.9.

Key:
[1] = read-out: TIMP metallopeptidase inhibitor 2 (TIMP2), TIMP2 (gene 7077); test: BSK_KF3CT_TIMP2: BioMAP Diversity Plus: KF3CT Assay for TIMP metallopeptidase inhibitor 2 (TIMP2) Biomarker Activity (AID 2283071); conditions: primary human keratinocytes with fibroblasts; actives raise or lower the signal
Outline: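 ELISA readout of TIMP-2 in keratinocyte plus foreskin fibroblast co-cultures (human skin primary cells), 24 h post-dose. Gain or loss of signal fitted relative to DMSO.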

[2] = read-out: Transforming growth factor beta 1 (TGFb1), TGFB1 (gene 7040); test: BSK_KF3CT_TGFb1: BioMAP Diversity Plus: KF3CT Assay for Transforming growth factor beta 1 (TGFb1) Biomarker Activity (AID 2283072); conditions: primary human keratinocytes with fibroblasts; actives raise or lower the signal
Outline: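 Read-out: ELISA for TGF-b1 in keratinocyte/foreskin fibroblast human skin co-culture, 24 h after dosing; bidirectional curve fit vs DMSO baseline; gain or loss of signal scored.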

[3] = read-out: C-C motif chemokine 2 (Homo sapiens) (UniProt P13500); test: BSK_KF3CT_MCP1: BioMAP Diversity Plus: KF3CT Assay for Monocyte Chemoattractant Protein 1 (MCP1/CCL2) Biomarker Activity (AID 2283073); conditions: primary human keratinocytes with fibroblasts; actives raise or lower the signal
Outline: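 Human keratinocyte plus foreskin fibroblast primary co-culture exposed to chemical for 24 h. MCP-1 levels measured by ELISA. Bidirectional curve fitting relative to DMSO negative control as baseline.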

[4] = read-out: CD40, CD40 (gene 958); test: BSK_LPS_CD40: BioMAP Diversity Plus: LPS Assay for CD40 Biomarker Activity (AID 2283076); conditions: primary human HUVEC with PBMC; actives raise or lower the signal
Outline: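 Primary human umbilical vein endothelial cells co-cultured with peripheral blood mononuclear cells, LPS-stimulated, were dosed with chemical and read 24 h later. CD40 levels were measured by ELISA and fitted bidirectionally against DMSO as negative control and baseline.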

[5] = read-out: E-selectin (Homo sapiens) (UniProt P16581); test: BSK_LPS_Eselectin: BioMAP Diversity Plus: LPS Assay for Eselectin Biomarker Activity (AID 2283077); conditions: primary human HUVEC with PBMC; actives raise or lower the signal
Outline: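 Human umbilical vein endothelial cells co-cultured with peripheral blood mononuclear cells under LPS stimulation; E-selectin measured by ELISA 24 h after chemical dosing. Activity fitted bidirectionally against DMSO as negative control and baseline.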

[6] = read-out: Interleukin-8 (IL8), CXCL8 (gene 3576); test: BSK_LPS_IL8: BioMAP Diversity Plus: LPS Assay for Interleukin-8 (IL8) Biomarker Activity (AID 2283078); conditions: primary human HUVEC with PBMC; actives raise or lower the signal
Outline: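 Human umbilical vein endothelial cells co-cultured with PBMC were stimulated with LPS; IL-8 levels were measured by ELISA 24 h after chemical dosing. Activity was fitted bidirectionally against DMSO as negative control and baseline.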

[7] = BSK_LPS_SRB: Viability Assessment in the BioMAP Diversity Plus: LPS Assay (AID 2283079); conditions: primary human HUVEC with PBMC;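 also: total protein by sulforhodamine B absorbance as a cytotoxicity measure; measured one day after compound addition; fitted in both directions against DMSO so loss or gain of signal counts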
Outline: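 Human umbilical vein endothelial cells co-cultured with PBMC (LPS system) were dosed for 24 h. Total protein was stained with 0.1% sulforhodamine B after 10% TCA fixation, read at 560 nm, and fitted bidirectionally against DMSO baseline.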

[8] = read-out: Interleukin-1 alpha (IL1a), IL1A (gene 3552); test: BSK_LPS_IL1a: BioMAP Diversity Plus: LPS Assay for Interleukin-1 alpha (IL1a) Biomarker Activity (AID 2283080); conditions: primary human HUVEC with PBMC; actives raise or lower the signal
Outline: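 Human umbilical vein endothelial cells co-cultured with peripheral blood mononuclear cells were LPS-stimulated and exposed to test chemicals for 24 h. IL-1 alpha was quantified by ELISA, with bidirectional curve fitting against DMSO as the negative control and baseline.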

[9] = read-out: Monocyte Chemoattractant Protein-1 (MCP1), CCL2 (gene 6347); test: BSK_LPS_MCP1: BioMAP Diversity Plus: LPS Assay for Monocyte Chemoattractant Protein-1 (MCP1) Biomarker Activity (AID 2283081); conditions: primary human HUVEC with PBMC; actives raise or lower the signal;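 as to AC50: secreted MCP-1 protein quantified by ELISA in culture supernatant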
Outline: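 HUVEC plus PBMC co-culture (human primary cells, LPS system) exposed to test chemical for 24 h; MCP-1 measured by ELISA. Bidirectional curve fitting against DMSO baseline; parallel SRB total-protein staining flags overt cytotoxicity.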

[10] = BSK_LPS_PGE2: BioMAP Diversity Plus: LPS Assay for Prostaglandin E2 (PGE2) Biomarker Activity (AID 2283082); conditions: primary human HUVEC with PBMC; actives raise or lower the signal;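 as to AC50: secreted prostaglandin E2 measured by ELISA in LPS-stimulated co-culture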
Outline: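 ELISA read-out of PGE2 from human umbilical vein endothelial cells co-cultured with peripheral blood mononuclear cells under LPS, 24 h post-dose. Gain or loss of signal scored relative to DMSO baseline.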

[11] = read-out: Tumor necrosis factor (Homo sapiens) (UniProt P01375); test: BSK_LPS_TNFa: BioMAP Diversity Plus: LPS Assay for Tumour Necrosis Factor alpha (TNFa) Biomarker Activity (AID 2283085); conditions: primary human HUVEC with PBMC; actives raise or lower the signal;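 as to AC50: TNFa protein level quantified by ELISA in the co-culture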
Outline: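 HUVEC/PBMC co-culture, LPS-stimulated; 24 h post-dose; TNFa by ELISA; gain or loss of signal fitted bidirectionally vs DMSO baseline.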

[12] = read-out: Vascular cell adhesion molecule 1 (VCAM1), VCAM1 (gene 7412); test: BSK_LPS_VCAM1: BioMAP Diversity Plus: LPS Assay for Vascular cell adhesion molecule 1 (VCAM1) Biomarker Activity (AID 2283086); conditions: primary human HUVEC with PBMC; actives raise or lower the signal
Outline: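 ELISA read-out of VCAM-1 at 24 h post-dosing in an LPS-driven HUVEC/PBMC primary human co-culture; gain or loss of signal fitted bidirectionally against DMSO baseline. Cytotoxicity tracked in parallel cultures by SRB total-protein staining.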

[13] = read-out: CD40, CD40 (gene 958); test: BSK_SAg_CD40: BioMAP Diversity Plus: SAg Assay for CD40 Biomarker Activity (AID 2283088); conditions: primary human HUVEC with PBMC; actives raise or lower the signal
Outline: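 Human umbilical vein endothelial cells co-cultured with PBMC; CD40 levels measured by ELISA with fluorescence read-out 24 h after chemical dosing. Gain or loss of signal fitted bidirectionally against DMSO baseline.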

[14] = read-out: CD69, CD69 (gene 969); test: BSK_SAg_CD69: BioMAP Diversity Plus: SAg Assay for CD69 Biomarker Activity (AID 2283089); conditions: primary human HUVEC with PBMC; actives raise or lower the signal;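 as to AC50: cell surface CD69 protein quantified by ELISA with fluorescence detection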
Outline: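 HUVEC co-cultured with PBMC were dosed with chemical, and CD69 was measured by ELISA with fluorescence read-out 24 h later. Bidirectional curve fitting used DMSO as negative control and activity baseline.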

[15] = read-out: Monocyte Chemoattractant Protein-1 (MCP1), CCL2 (gene 6347); test: BSK_SAg_MCP1: BioMAP Diversity Plus: SAg Assay for Monocyte Chemoattractant Protein-1 (MCP1) Biomarker Activity (AID 2283090); conditions: primary human HUVEC with PBMC; actives raise or lower the signal
Outline: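 Values derive from bidirectional fitting of ELISA-measured MCP1 against DMSO controls. Readings were taken 24 h after dosing human vascular endothelial cells co-cultured with peripheral blood mononuclear cells under superantigen stimulation.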

[16] = read-out: Tissue Factor, F3 (gene 2152); test: BSK_LPS_TissueFactor: BioMAP Diversity Plus: LPS Assay for Tissue Factor Biomarker Activity (AID 2283084); conditions: primary human HUVEC with PBMC; actives raise or lower the signal
Outline: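 Human umbilical vein endothelial cells co-cultured with peripheral blood mononuclear cells were dosed and stimulated with LPS. Cell-surface CD142 was quantified by ELISA at 24 h. Activity was fitted bidirectionally against DMSO baseline.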

[17] = read-out: CD38, CD38 (gene 952); test: BSK_SAg_CD38: BioMAP Diversity Plus: SAg Assay for CD38 Biomarker Activity (AID 2283087); conditions: primary human HUVEC with PBMC; actives raise or lower the signal
Outline: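 Measures CD38 on a human endothelial/PBMC co-culture driven by SEB and TSST-1, 24 h after compound exposure, using ELISA with fluorescence detection; DMSO defines baseline for bidirectional curve fitting.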

[18] = read-out: urokinase plasminogen activator (uPA), PLAU (gene 5328); test: BSK_KF3CT_uPA: BioMAP Diversity Plus: KF3CT Assay for urokinase plasminogen activator (uPA) Biomarker Activity (AID 2283075); conditions: primary human keratinocytes with fibroblasts; actives raise or lower the signal
Outline: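 Values derive from bidirectional fitting against DMSO controls. Keratinocyte/foreskin fibroblast co-cultures received chemical; 24 h later uPA was detected by ELISA, with SRB total-protein staining in parallel wells for overt cytotoxicity.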

[19] = read-out: Macrophage colony-stimulating factor (MCSF), CSF1 (gene 1435); test: BSK_LPS_MCSF: BioMAP Diversity Plus: LPS Assay for Macrophage colony-stimulating factor (MCSF) Biomarker Activity (AID 2283083); conditions: primary human HUVEC with PBMC; actives raise or lower the signal
Outline: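 Human umbilical vein endothelial cells co-cultured with peripheral blood mononuclear cells were exposed to compound for 24 h. M-CSF levels were measured by ELISA, and bidirectional curve fitting used DMSO as the negative control and baseline.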

Measured: AC50

Chain of E-selectin (Homo sapiens) (P16581 whole entry, looked up): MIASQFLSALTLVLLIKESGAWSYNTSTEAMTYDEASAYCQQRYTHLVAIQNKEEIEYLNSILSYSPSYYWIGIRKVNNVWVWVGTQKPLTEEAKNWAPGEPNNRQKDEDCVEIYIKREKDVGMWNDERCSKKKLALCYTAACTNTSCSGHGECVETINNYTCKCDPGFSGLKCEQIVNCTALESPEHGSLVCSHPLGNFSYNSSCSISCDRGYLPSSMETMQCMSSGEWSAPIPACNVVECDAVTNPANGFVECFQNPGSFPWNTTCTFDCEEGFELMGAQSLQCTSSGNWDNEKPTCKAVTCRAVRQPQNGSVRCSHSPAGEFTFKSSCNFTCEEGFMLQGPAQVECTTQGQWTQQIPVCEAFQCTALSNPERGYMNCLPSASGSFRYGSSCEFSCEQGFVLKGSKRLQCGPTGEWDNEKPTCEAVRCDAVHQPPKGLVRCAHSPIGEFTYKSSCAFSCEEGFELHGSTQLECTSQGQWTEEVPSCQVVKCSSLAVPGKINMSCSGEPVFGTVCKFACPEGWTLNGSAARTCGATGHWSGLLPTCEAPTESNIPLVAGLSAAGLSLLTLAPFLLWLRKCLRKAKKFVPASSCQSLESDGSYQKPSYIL
Chain of Tumor necrosis factor (Homo sapiens) (P01375 whole entry, looked up): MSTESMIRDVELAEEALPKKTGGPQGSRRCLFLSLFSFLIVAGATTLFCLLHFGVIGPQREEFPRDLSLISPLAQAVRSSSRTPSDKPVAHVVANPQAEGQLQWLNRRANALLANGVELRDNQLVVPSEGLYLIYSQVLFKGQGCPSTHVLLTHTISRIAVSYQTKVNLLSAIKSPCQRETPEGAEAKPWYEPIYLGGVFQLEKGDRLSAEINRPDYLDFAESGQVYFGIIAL

CCCCCCCCCCCO
not listed: [16] | [17] | [18] | [19]
inactive: all other assays above

O=c1ccc2ccccc2o1
not listed: [18] | [19]
inactive: all other assays above

O=C=NCCCCCCN=C=O
not listed: [1] | [9] | [17] | [18] | [19]
inactive: all other assays above

CN1C(=O)CC[C@H]1c1cccnc1
not listed: [9]
inactive: all other assays above

CO[C@H]1/C=C/O[C@@]2(C)Oc3c(C)c(O)c4c(O)c(c(/C=N/N5CCN(C)CC5)c(O)c4c3C2=O)NC(=O)/C(C)=C\C=C\[C@H](C)[C@H](O)[C@@H](C)[C@@H](O)[C@@H](C)[C@H](OC(C)=O)[C@@H]1C
active: [14] 0.64 µM
not listed: [18] | [19]
inactive: all other assays above

O=c1[nH]sc2ccccc12
active: [1] 32.2 µM | [2] 30.7 µM | [3] 30.4 µM | [4] 7.06 µM | [5] 25.9 µM | [6] 22.1 µM | [7] 25.7 µM | [8] 8.77 µM | [9] 17.6 µM | [10] 3.94 µM | [19] 12 µM | [16] 17.7 µM | [11] 9.18 µM | [12] 9.14 µM | [13] 7.92 µM | [14] 13.1 µM | [15] 15.3 µM

CC(C)(O)c1ccc(CNC(=O)c2cccnc2Oc2ccc3nonc3c2)cc1
active: [11] 1.49 µM
not listed: [9] | [17] | [18] | [19]
inactive: all other assays above
